# Experimental data reported in PubChem BioAssay (Tox21).
# Inconclusive results are not listed. Entries that show only a call come without a potency. Values without a mark were called inactive. Activity calls are given as the source filed them. Unless noted, calls follow the shape of the dose curve; as a rule, active = well fitted curve in the direction sought with a large enough effect in the repeat runs; inconclusive = weak or mixed curves; inactive = no such curve, though single readings can be large; an effect the other way counts as inactive or inconclusive.
# How the values were obtained:
# [1] = molecular target: Retinoic acid receptor RXR-alpha (Homo sapiens) (UniProt P19793); experiment: qHTS assay to identify small molecule agonists of the RXR signaling pathway (AID 1159527; calls by dose curve; also: nearly all actives have a fitted effect of over 35% in size)
# Retinoic acid receptor RXR-alpha (Homo sapiens), sequence (P19793 whole entry, looked up): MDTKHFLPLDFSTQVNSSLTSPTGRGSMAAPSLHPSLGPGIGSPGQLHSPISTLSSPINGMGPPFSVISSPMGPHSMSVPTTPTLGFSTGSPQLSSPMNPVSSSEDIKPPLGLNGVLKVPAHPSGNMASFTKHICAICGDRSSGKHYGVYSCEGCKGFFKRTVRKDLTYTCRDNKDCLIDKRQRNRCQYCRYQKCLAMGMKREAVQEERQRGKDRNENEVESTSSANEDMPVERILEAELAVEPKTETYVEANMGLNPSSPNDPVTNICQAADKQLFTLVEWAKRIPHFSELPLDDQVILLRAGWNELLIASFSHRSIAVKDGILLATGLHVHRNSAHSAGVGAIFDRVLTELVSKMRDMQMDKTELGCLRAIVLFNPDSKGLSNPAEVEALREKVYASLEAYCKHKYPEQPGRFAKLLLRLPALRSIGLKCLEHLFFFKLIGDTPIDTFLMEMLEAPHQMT
# Summary of the method: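 Agonist mode; 9-cis retinoic acid positive control. HEK 293T UAS-bla reporter cells, 2% charcoal-stripped FBS, 16 hr compound exposure at 37 C/5% CO2. LiveBLAzer B/G FRET substrate 2 hr RT; ex 405, em 460/530 nm.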
# [2] = qHTS assay to identify small molecule agonists of the RXR signaling pathway - cell viability counter screen (AID 1159529); also: series mostly up to about 77 µM; nearly all actives have a fitted effect of over 50% in size
# Summary of the method: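 Luminescence from CellTiter-Glo (30 min, RT) measured viability in the same wells as the beta-lactamase reporter readout. Cells: GeneBLAzer RXR-alpha HEK 293T, 2% charcoal-stripped FBS. Compound exposure 16 hr, 37 C.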
# [3] = qHTS assay to identify small molecule antagonists of the retinoid acid receptor (RAR) signaling pathway - cell viability counter screen (AID 1159551); also: nearly all actives have a fitted effect of over 35% in size
# Summary of the method: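 Cytotoxicity counter screen in C3RL4 cells: 6 h compound exposure with 1 uM retinol (final), viability from cellular ATP by luminescence.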
# [4] = qHTS assay to identify small molecule antagonists of the retinoic acid receptor (RAR) signaling pathway (AID 1159552; also: nearly all actives have a fitted effect of over 50% in size)
# Summary of the method: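 Luminescence from a RARE luciferase reporter in C3RL4 cells served as read-out. Cells received compounds together with 1 uM final retinol and incubated 6 hr at 37 C before detection reagent was added for 30 min at room temperature.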
# [5] = qHTS assay to identify small molecule antagonists of the estrogen related receptor (ERR) signaling pathway from Tox21 library - cell viability counter screen (AID 1224834); also: nearly all actives have a fitted effect of over 30% in size
# Summary of the method: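 Cytotoxicity of test substances is gauged in the same ERR cells used for the antagonist screen, after 17.5 h of compound treatment at 37 C, by CellTiter-Fluor fluorescence measured after 30 min.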
# [6] = qHTS assay to identify small molecule agonists of the constitutive androstane receptor (CAR) signaling pathway - cell viability counter screen (AID 1224836); also: series mostly up to about 92 µM; nearly all actives have a fitted effect of over 45% in size
# Summary of the method: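 Viability read-out: CellTiter-Fluor fluorescence after 23 h compound exposure at 37 C/5% CO2 in double-stable HepG2-CYP2B6-hCAR cells, with PK11195 present at 0.75 uM final; compounds tested in 15-point titration.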
# [7] = qHTS assay to identify small molecule antagonists of the constitutive androstane receptor (CAR) signaling pathway - cell viability counter screen (AID 1224837); also: series mostly up to about 92 µM; nearly all actives have a fitted effect of over 45% in size
# Summary of the method: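 Multiplexed cytotoxicity read-out for the CAR antagonist screen: double-stable HepG2-CYP2B6-hCAR cells co-treated with 50 nM CITCO (final) and compound over 15 concentrations, incubated 23 hr, then assessed by CellTiter-Fluor fluorescence.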
# [8] = molecular target: Nuclear receptor subfamily 1 group I member 3 (Homo sapiens) (UniProt Q14994); experiment: qHTS assay to identify small molecule antagonists of the constitutive androstane receptor (CAR) signaling pathway (AID 1224838); also: nearly all actives have a fitted effect of over 40% in size
# Nuclear receptor subfamily 1 group I member 3 (Homo sapiens), sequence (Q14994 whole entry, looked up): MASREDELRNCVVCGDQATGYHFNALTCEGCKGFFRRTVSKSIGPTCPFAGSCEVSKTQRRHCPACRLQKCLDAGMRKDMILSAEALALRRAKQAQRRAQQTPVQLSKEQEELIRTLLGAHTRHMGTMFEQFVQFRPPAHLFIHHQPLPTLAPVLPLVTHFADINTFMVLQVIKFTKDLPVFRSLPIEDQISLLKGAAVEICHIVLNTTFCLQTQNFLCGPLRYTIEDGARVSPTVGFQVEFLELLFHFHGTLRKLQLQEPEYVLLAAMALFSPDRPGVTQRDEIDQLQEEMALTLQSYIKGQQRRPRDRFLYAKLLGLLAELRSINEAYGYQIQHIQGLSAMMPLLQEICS
# Summary of the method: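 Compounds were titrated across 15 concentrations onto HepG2 cells double-stably expressing hCAR and a CYP2B6-2.2kb reporter, together with 50 nM CITCO (final). After 24 h at 37 C, luciferase activity was measured by luminescence.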
# [9] = qHTS assay to identify small molecule antagonists of the estrogen related receptor signaling pathway with the pleiotropic PPARgamma coactivator (PGC) from Tox21 10K library - cell viability counter screen (AID 1224840; active = well fitted cell-killing curve with a large enough effect in the repeat runs, not every such curve was filed as active; also: nearly all actives have a fitted effect of over 40% in size)
# Summary of the method: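 Step one, plate 2,000 PGC/ERR cells per well; step two, incubate 6 h at 37 C/5% CO2; step three, pin-transfer compounds; step four, incubate 17.5 h; step five, add CellTiter-Fluor and read fluorescence after 30 min.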
# [10] = qHTS assay to identify small molecule antagonists of the estrogen related receptor signaling pathway with the pleiotropic PPARgamma coactivator (PGC) from Tox21 10K library (AID 1224841; call rule not given here; also: actives are mostly falling curves and most rising ones were filed inactive; nearly all actives have a fitted effect of over 50% in size; also: potency is read from the fitted curve at half-maximal effect)
# Summary of the method: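 Antagonism in this quantitative HTS is taken from loss of luciferase signal in PGC/ERR cells. Cells (2,000/well) are treated with compounds in DMSO after a 6 h settling period and read by One-Glo luminescence after 18 h.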
# [11] = qHTS assay to identify small molecule agonists of the estrogen related receptor signaling pathway with the pleiotropic PPARgamma coactivator (PGC) from Tox21 10K library (AID 1224842); also: nearly all actives have a fitted effect of over 15% in size
# Summary of the method: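 Luminescence from One-Glo (30 min, room temperature) measured after PGC/ERR cells had 18 h at 37 C with pinned compound (23 nL in DMSO). Cells had been seeded at 2,000 per well and pre-incubated 6 h.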
# [12] = molecular target: Thyrotropin receptor (Homo sapiens) (UniProt P16473); experiment: qHTS assay to identify small molecule agonists of the thyroid stimulating hormone receptor (TSHR) signaling pathway (AID 1224843; calls by dose curve; also: nearly all actives have a fitted effect of over 45% in size)
# Thyrotropin receptor (Homo sapiens), sequence (P16473 whole entry, looked up): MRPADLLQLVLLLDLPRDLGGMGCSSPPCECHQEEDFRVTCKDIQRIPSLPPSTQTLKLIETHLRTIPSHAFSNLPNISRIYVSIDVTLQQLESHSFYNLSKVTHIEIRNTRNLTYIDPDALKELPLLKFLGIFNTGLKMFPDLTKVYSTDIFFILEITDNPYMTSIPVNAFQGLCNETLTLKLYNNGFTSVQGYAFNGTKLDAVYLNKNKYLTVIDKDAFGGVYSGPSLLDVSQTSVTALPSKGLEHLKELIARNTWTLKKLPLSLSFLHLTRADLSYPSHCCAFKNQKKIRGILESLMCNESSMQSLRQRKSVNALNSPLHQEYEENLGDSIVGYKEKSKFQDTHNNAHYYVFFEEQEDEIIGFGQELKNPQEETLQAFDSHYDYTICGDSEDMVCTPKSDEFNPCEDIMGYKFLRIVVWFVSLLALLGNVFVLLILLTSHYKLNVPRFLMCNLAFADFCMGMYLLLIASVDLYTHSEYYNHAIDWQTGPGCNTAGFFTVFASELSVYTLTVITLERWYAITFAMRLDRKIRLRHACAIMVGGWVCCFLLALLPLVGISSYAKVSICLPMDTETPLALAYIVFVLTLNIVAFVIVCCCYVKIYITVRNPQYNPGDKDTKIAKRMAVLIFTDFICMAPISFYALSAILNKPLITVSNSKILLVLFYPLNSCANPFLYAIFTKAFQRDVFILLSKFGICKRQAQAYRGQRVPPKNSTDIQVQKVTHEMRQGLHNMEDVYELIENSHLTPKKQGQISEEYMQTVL
# Summary of the method: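 Screening of the Tox21 10K collection used HEK293 cells engineered with TSHR at 800 cells per well. After a 30-min room-temperature compound exposure, HTRF cAMP reagents were added and fluorescence recorded 1 h later.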
# [13] = qHTS assay to identify small molecule agonists of the hypoxia (HIF-1) signaling pathway - cell viability counter screen (AID 1224844; calls by dose curve; also: nearly all actives have a fitted effect of over 50% in size)
# Summary of the method: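 Tox21 10K compounds were added to HRE-bla ME-180 cells (0.5% dialyzed FBS) and incubated 17 hrs at 37C; ATP-based CellTiter-Glo luminescence then reported cell viability in the same wells.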
# [14] = qHTS assay to identify small molecule agonists of H2AX (AID 1224845; active = well fitted activation curve with a large enough effect in the signal ratio in the repeat runs, not every such curve was filed as active; the % refers to the signal ratio)
# Summary of the method: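 Phospho-H2AX Ser139 measured by HTRF (ex 320 nm; em 665 and 620 nm) after 24 hr antibody incubation. Compounds, 15 concentrations, 0.76% DMSO, were applied to CHO-K1 cells for 3hr at 37C before lysis.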
# [15] = molecular target: Luciferin 4-monooxygenase (Photinus pyralis) (UniProt P08659); experiment: qHTS assay to identify small molecule inhibitors of firefly luciferase (AID 1224835); also: nearly all actives have a fitted effect of over 25% in size; also: potency is read from the fitted curve at half-maximal effect
# Luciferin 4-monooxygenase (Photinus pyralis), sequence (P08659 whole entry, looked up): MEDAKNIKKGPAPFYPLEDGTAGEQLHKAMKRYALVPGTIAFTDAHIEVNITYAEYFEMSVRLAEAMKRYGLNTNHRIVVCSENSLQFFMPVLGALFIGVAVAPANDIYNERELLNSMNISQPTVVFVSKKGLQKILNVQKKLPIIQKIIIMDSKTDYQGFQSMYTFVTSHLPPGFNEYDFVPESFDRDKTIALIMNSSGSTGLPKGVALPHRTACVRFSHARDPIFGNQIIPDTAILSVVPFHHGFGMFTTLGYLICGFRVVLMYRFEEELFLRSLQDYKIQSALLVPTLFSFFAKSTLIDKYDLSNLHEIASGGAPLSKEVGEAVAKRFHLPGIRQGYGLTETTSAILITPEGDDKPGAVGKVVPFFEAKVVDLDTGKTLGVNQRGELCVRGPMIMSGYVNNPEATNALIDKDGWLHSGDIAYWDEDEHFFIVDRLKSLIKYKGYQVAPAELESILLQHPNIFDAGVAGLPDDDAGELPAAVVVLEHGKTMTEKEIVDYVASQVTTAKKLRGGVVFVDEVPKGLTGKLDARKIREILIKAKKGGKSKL
# Summary of the method: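 Inhibition of purified Photinus luciferase is measured by luminescence. Substrate levels (D-luciferin, ATP) sit at their KM values. Each compound is tested in a concentration series.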
# [16] = molecular target: Nuclear receptor subfamily 1 group I member 3 (Homo sapiens) (UniProt Q14994); experiment: qHTS assay to identify small molecule agonists of the constitutive androstane receptor (CAR) signaling pathway (AID 1224839);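 also: HepG2 cells stably carrying human CAR and a CYP2B6 luciferase reporter; series mostly up to about 92 µM; nearly all actives have a fitted effect of over 15% in size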
# Summary of the method: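 Luminescence read-out (ONE-Glo, 30 min, room temperature) from double-stable HepG2-CYP2B6-hCAR cells exposed 24 h to 15-point compound series in presence of 0.75 uM PK11195 final.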
Structure (SMILES),Potency [1],outcome [2],outcome [3],outcome [4],Potency [5],Potency [6],Potency [7],outcome [8],outcome [9],Potency [10],outcome [11],Potency [12],outcome [13],outcome [14],Potency [15],Potency [16]
COP(=O)(OC)OC(c1ccc(Cl)cc1)P(=O)(OC)OC (stereo unspecified),inactive,inactive,inactive,inactive,inactive,inactive,inactive,inactive,inactive,inactive,inactive,inactive,inactive,inactive,,
O=P(O)(O)OP(=O)(O)O,inactive,inactive,inactive,inactive,inactive,inactive,inactive,inactive,,,,inactive,inactive,inactive,,
CC(C)=CCOC(=O)c1ccccc1,inactive,inactive,inactive,inactive,inactive,inactive,inactive,,inactive,inactive,inactive,,inactive,inactive,,
O=C(OCC1(COC(=O)c2cccnc2)CCCC(COC(=O)c2cccnc2)(COC(=O)c2cccnc2)C1O)c1cccnc1,inactive,inactive,inactive,inactive,,inactive,inactive,inactive,inactive,,,,inactive,inactive,inactive,inactive
CCOC(=O)/C=C/c1ccccc1,inactive,inactive,inactive,inactive,,inactive,inactive,inactive,inactive,,,inactive,,inactive,35.6 µM (active),inactive
CC(=O)OC(C)OC(=O)C(C)c1ccc(-c2ccccc2)c(F)c1 (stereo unspecified),inactive,inactive,inactive,inactive,inactive,inactive,inactive,,inactive,,,,inactive,inactive,,inactive
CCCCCCCCCCl,inactive,inactive,inactive,inactive,,inactive,inactive,,inactive,inactive,inactive,inactive,inactive,inactive,,
COc1cc(N)ccc1C,inactive,inactive,inactive,inactive,,inactive,inactive,inactive,inactive,1.52 µM (active),inactive,inactive,,inactive,,
CC1COc2ccccc2N1 (stereo unspecified),inactive,inactive,inactive,inactive,,inactive,inactive,inactive,,inactive,inactive,inactive,inactive,inactive,,inactive
CC(C)C(=O)OCc1cccc(OC(=O)[C@@H]2N3C(=O)[C@@H](NC(=O)Cc4ccccc4)[C@H]3SC2(C)C)c1,inactive,inactive,inactive,inactive,,inactive,inactive,,inactive,,,inactive,,inactive,inactive,
O=C(OCC(COC(=O)c1cccnc1)(COC(=O)c1cccnc1)COC(=O)c1cccnc1)c1cccnc1,inactive,inactive,inactive,inactive,,inactive,inactive,inactive,inactive,,,inactive,,inactive,inactive,inactive
O=C(O)CCSSCCC(=O)O,inactive,inactive,inactive,inactive,,inactive,inactive,inactive,inactive,,,inactive,inactive,inactive,inactive,
O=S(=O)(O)c1ccc2cc(O)c(S(=O)(=O)O)cc2c1,inactive,inactive,inactive,inactive,,inactive,inactive,inactive,inactive,,,inactive,inactive,inactive,inactive,inactive
Cc1cc(NC(=O)C2=C(O)c3ccccc3S(=O)(=O)N2C)no1,inactive,inactive,inactive,inactive,inactive,inactive,inactive,,inactive,,,inactive,inactive,,,
CC(=O)Nc1ccc(S(=O)(=O)Nc2ccc([N+](=O)[O-])cc2)cc1,inactive,inactive,inactive,inactive,,,,inactive,,,,inactive,inactive,inactive,inactive,inactive
CCCC/C=C\CCCCCCCCCC=O,inactive,inactive,inactive,,inactive,inactive,inactive,inactive,,inactive,inactive,inactive,,inactive,inactive,inactive
C=C(C)C(=O)OCCOP(=O)(O)OCCOC(=O)C(=C)C,inactive,inactive,inactive,,inactive,inactive,inactive,inactive,inactive,inactive,inactive,inactive,inactive,inactive,inactive,
C=C1CC/C=C(\C)CC[C@@H]2[C@@H]1CC2(C)C,inactive,inactive,inactive,,inactive,inactive,inactive,inactive,inactive,inactive,inactive,inactive,inactive,inactive,inactive,inactive
C[C@H](CCC(=O)O)[C@H]1CC[C@H]2[C@@H]3C(=O)C[C@@H]4CC(=O)CC[C@]4(C)[C@H]3CC(=O)[C@]12C,inactive,inactive,inactive,,inactive,inactive,inactive,inactive,inactive,inactive,inactive,inactive,,inactive,inactive,inactive
Nc1ccc(S(=O)(=O)Nc2ccc(Cl)nn2)cc1,inactive,inactive,inactive,,inactive,inactive,inactive,inactive,inactive,inactive,inactive,,inactive,inactive,inactive,inactive
